Data published in PubChem BioAssay AID588335 (The Scripps Research Institute Molecular Screening Center, 2011).
The whole screen tested about 360,000 compounds, of which about 4,500 (1.2%) were called active. The entries come from a sample that favours actives as a whole. Values without a mark were called inactive. Rule as the data show it: active = inhibition above about 30%; inactive = the rest.

Experiment: inhibition of GDH and TPI enzymes – biochemical, absorbance, full deck, artefact control for M. tuberculosis FBA inhibitor project, primary screen (AID 588335);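 also: 0% = DMSO wells and 100% = wells lacking the enzyme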
Details: GDH-TPI coupled enzyme counterscreen, NADH absorbance; at 4.8 µM; hits give high values

Row | Structure (SMILES) | inhibition
1 | O=C(CNC(=O)c1ccc(Br)o1)NCC1CCCO1 (stereo not given) | -4.74%
2 | Oc1cccc(CCc2ccccn2)c1 | 7.36%
3 | CCOC(=O)C1CCN(S(=O)(=O)c2ccc3c(c2)N(C)C(=O)CC(=O)N3C)CC1 | 6.72%
4 | COc1ccc(/C=C/C(=O)NC(=S)NN2CCCCC2c2cccnc2)cc1 (stereo not given) | 10.5%
5 | O=C(NC(=S)Nc1ccccc1C(=O)O)c1ccc(-c2ccc(Br)cc2)o1 | 40.9% (active)
6 | CN(CCc1ccccc1)C(=O)c1cccc(NC(=O)Cc2cccc(NC(=O)C3CCCN(C(=O)C4CCC4)C3)c2)c1 (stereo not given) | 4.55%
7 | Cc1ccc(C(=O)N/N=C\c2cc(Br)c(Br)o2)cn1 | 9.96%
8 | O=C(CNC(=O)c1ccccc1Br)NNC(=O)c1cccs1 | -3.45%
9 | COc1ccc(CCNS(=O)(=O)c2cc3c(cc2C)NC(=O)CO3)cc1OC | -4.31%
10 | Cc1ccc(/C=N/NC(=S)NC2CCCCC2)o1 | 32.4% (active)
11 | COc1cc(C(=S)NC2CCCCC2)ccc1O | 2.87%
12 | C/C(=N\NC(=O)c1cccc([N+](=O)[O-])c1)c1cccnc1 | 3.57%
13 | C/C(=N/NC(=S)Nc1ccccc1)c1ccc2c(c1)OCO2 | 12.9%
14 | O=C(COC(=O)c1ccc(O)cc1O)c1ccc2c(c1)OCCO2 | -0.63%
15 | CCOC(=O)c1sc(N(Cc2ccccc2)C(=O)CN2C(=O)CN(C)C2=O)nc1C | -10.6%
16 | O=C(N/N=C/c1c(O)n(C2CC2)c(=S)[nH]c1=O)c1ccccc1Cl | 40.6% (active)
17 | CC(C)c1cc(C(=O)O)n[nH]1 | 8.57%
18 | O=C(NCc1ccco1)/C(=C/c1ccco1)NC(=O)c1ccccc1 | -7.41%
19 | CN(C(=O)C1CCN(c2ncnc3c2nc2n3CCCCC2)CC1)C1CCCCC1 | -2.53%
20 | CCn1cc(/C=C(\NC(=O)c2ccc(C)cc2)C(=O)NCCN2CCOCC2)c2ccccc21 | 40.6% (active)

Row | Structure (SMILES) | inhibition
21 | O=C(CNCc1cccs1)Nc1cc(S(=O)(=O)N2CCCC2)ccc1Cl | 2.39%
22 | CCOc1ccc(NC(=S)NC(=O)/C=C/c2ccc(OC)cc2)c([N+](=O)[O-])c1 | 11.6%
23 | CC(C)(C)c1cc[n+](-c2[nH]c(=O)sc2/C=N/N=C(\[O-])c2ccccc2)cc1 | 32.8% (active)
24 | CCCCOc1ccc(Cl)cc1CSc1nncn1N | -8.67%
25 | O=C(NC(=S)Nc1cc(C(F)(F)F)ccc1N1CCOCC1)c1ccc(-c2cccc(Cl)c2)o1 | -2.21%
26 | CCn1c(NC(=O)c2nn(C)cc2Br)nc2ccccc21 | 6.37%
27 | CN1C(c2ccc(F)cc2)=CS/C1=C(/C#N)c1nnc2n1-c1ccccc1SC2 | 18.8%
28 | COc1ccccc1CCNC(=O)C1CCN(C(=O)/C=C/c2ccccc2)CC1 | 1.82%
29 | N#CC1(Nc2ccc3c4c(cccc24)CC3)CCCCC1 | 18.6%
30 | CC(Oc1ccc(F)cc1)C(=O)Nc1cc(S(=O)(=O)N2CCOCC2)ccc1N1CCN(C)CC1 (stereo not given) | -7.32%
31 | CC(C)(C)c1nnc2sc(SCC(O)=C(C#N)c3nc4ccccc4[nH]3)nn2c1=O | 9.05%
32 | CCCOc1cccc(C(=O)Nc2nnn(CCC)n2)c1 | 3.11%
33 | c1ccc(-n2nnnc2N2CCOCC2)cc1 | 2.54%
34 | CC(C)NS(=O)(=O)c1ccc(NC(=O)c2cccnc2)cc1 | -0.48%
35 | Cc1cc(=O)[nH]c(N/N=C/c2c(C)nn(-c3ccccc3Cl)c2Cl)n1 | 3.41%
36 | Cc1c(C)c2c(OCC(=O)N[C@@H](C(=O)O)c3ccccc3)cc3c(c2oc1=O)CCC(C)(C)O3 | 35.3% (active)
37 | CCC1CCCCN1CCCNC(=O)c1cc2c(Cl)nc3ccccc3c2s1 (stereo not given) | 0.39%
38 | Cc1csc(=O)n1CC(=O)Nc1ccc(S(C)(=O)=O)cc1 | -3.52%
39 | COC(=O)N/N=C/c1c[n+]([O-])c2ccccc2[n+]1[O-] | 32.6% (active)
40 | O=C(CNC(=O)c1ccccc1)NCC(=O)OCc1ccc(Cl)cc1 | 4.85%

Row | Structure (SMILES) | inhibition
41 | NC1=NOC(=O)C1C1CCCCC1 (stereo not given) | -5.11%
42 | Cc1ccc(C(=O)N/C(=C/c2ccc(-c3cccc([N+](=O)[O-])c3)o2)C(=O)NCCCN(C)C)cc1 | 58.5% (active)
43 | Cn1c(SCC(=O)c2ccccc2)ncc(C(=O)Nc2ccc(F)cc2)c1=O | 2.1%
44 | COc1ccccc1C(=O)Nn1c(-c2cccs2)nc2ccccc2c1=O | 17.9%
45 | CN1CCCc2cc(C#N)c(=O)[nH]c21 | 34.1% (active)
46 | CC1C=CCC2C(=O)N(c3cccc(C(=O)N4CCCCCC4)c3)C(=O)C12 (stereo not given) | 5.39%
47 | NC(=O)Cn1nc([N+](=O)[O-])nc1Oc1ccc(Br)cc1 | -2.44%
48 | COc1ccc(CN2C(=O)C(C)S/C2=N/N=C/c2ccco2)cc1 (stereo not given) | 28.3%
49 | CCOC(=O)c1ccc(S(=O)(=O)N(CCO)Cc2cc3cc(OC)c(OC)cc3[nH]c2=O)cc1 | 20.5%
50 | COc1ccc(/C=C/C(=O)c2cc(Br)ccc(=O)c2O)cc1 | 55.6% (active)
51 | COc1ccccc1-c1cnn2c(N3CCOCC3)cc(C)nc12 | 8.82%
52 | COc1ccc(/C=C2\SC(=N)N(c3ccc(F)cc3)C2=O)cc1 | 4.31%
53 | COc1ccc(CCNC(=O)COC(=O)c2ccc[nH]c2=O)cc1 | 7.19%
54 | CCCN(CC(=O)Nc1ccccc1C)C(=O)c1ccc2[nH]c3c(c2c1)CC(C)CC3 (stereo not given) | 18.2%
55 | CCOC(=O)N1CCN(C(=O)Cn2cnc3ccccc3c2=O)CC1 | 2.24%
56 | Cc1nc2ccc(C(=O)N/N=C/c3ccc(O)cc3)cc2[nH]1 | 36.4% (active)
57 | CC1(C)CC(=O)C2=C(C1)N=C1SCCC(=O)N1C2c1ccc(C(F)(F)F)cc1 (stereo not given) | 31% (active)
58 | COc1cc2nc(CN(C)Cc3ccc(F)cc3)[nH]c(=O)c2cc1OC | -3.88%
59 | CCOC(=O)c1c(C)n(C)c2ccc(OC)c(NS(=O)(=O)CC)c12 | 2.65%
60 | Cc1ccc(-n2ncc3c2CC(C)(C)CC3NC(=O)Cc2c(C)noc2C)cc1 (stereo not given) | 2.41%
